Measured values reported in PubChem BioAssay (NCATS).
Unmarked numbers belong to inactive results. Calls come from the whole dose curve; as a rule, active = well fitted curve in the direction sought with a large enough effect; inconclusive = small, poorly fitted or top-dose-only effect, or another doubt; inactive = no such curve, though single readings can be large or run the other way.

Target: Galactokinase (Homo sapiens) (UniProt P51570)
Test: qHTS Validation Assay for Inhibitors of Human Galactokinase (GALK) (AID 493189); note: 0% is about no effect
Settings: purified human GALK enzyme activity, qHTS 7-point titration; series mostly up to 57.5 µM; activity change, negative = inhibition: at the top concentration
Source text: NIH Molecular Libraries Probe Production Centers Network [MLPCN]
NIH Chemical Genomics Center [NCGC]
Assay Submitter (PI): Kent Lai (University of Utah School of Medicine, 50 N Mario Capecchi Drive, Salt Lake City, UT 84132)
Inherited deficiency of galactose-1-phosphate uridyltransferase (GALT) can result in a potentially lethal disorder called Classic Galactosemia (OMIM 230400). Several lines of evidence indicate that an elevated level of galactose-1-phosphate (gal-1-p), the product of galactokinase (GALK), is a major, if not sole, pathogenic mechanism in patients with classic galactosemia. Therefore, finding inhibitors of GALK is a potential novel therapy for this inherent metabolic disease and is the long term goal of this project.
GALK (provided by the assay submitter) was assayed using ATP and D-(+)-Galactose (Sigma-Aldrich cat# G0750) as substrates. Promega Kinase-Glo Plus (cat# V3774) technology was used to detect the residual ATP following kinetic reaction. Briefly, the Kinase-Glo Plus contains Ultra-Glo [2] luciferase and D-luciferin which generates a bioluminescence signal from the remaining ATP.
NCGC Assay Protocol Summary:
Three uL/well of ATP-buffer solution (35 uM ATP, 20mM HEPES pH8.0, 5 mM MgCl2, 60 mM NaCl, 1 mM DTT, 0.01% BSA final concentration) was dispensed into 1536-well, assay plates (Greiner, solid white medium-binding plates) with Aurora Discovery BioRAPTR Flying Reagent Dispenser (FRD; Beckton-Dickenson). Compound solution (23 nL) was transferred to the assay plate using the Kalypsys 1536-pin tool. One uL/well GALK-galactose solution (5 nM GALK, 100 uM galactose, 20 mM HEPES pH8.0, 5 mM MgCl2, 60 mM NaCl, 1 mM DTT, 0.01% BSA final concentration) was then added using the FRD yielding a total kinase reaction volume of 4 uL/ well. After 1 hour of room temperature incubation, 4 uL Kinase-Glo Plus reagent was added for a final assay volume of 8 uL/ well. Luminescence was detected with the ViewLux plate reader (Perkin Elmer, Waltham, MA) after 10 min incubation using a 1 sec exposure time and 2x binning.

Sequence of Galactokinase (Homo sapiens) (P51570 whole entry, looked up): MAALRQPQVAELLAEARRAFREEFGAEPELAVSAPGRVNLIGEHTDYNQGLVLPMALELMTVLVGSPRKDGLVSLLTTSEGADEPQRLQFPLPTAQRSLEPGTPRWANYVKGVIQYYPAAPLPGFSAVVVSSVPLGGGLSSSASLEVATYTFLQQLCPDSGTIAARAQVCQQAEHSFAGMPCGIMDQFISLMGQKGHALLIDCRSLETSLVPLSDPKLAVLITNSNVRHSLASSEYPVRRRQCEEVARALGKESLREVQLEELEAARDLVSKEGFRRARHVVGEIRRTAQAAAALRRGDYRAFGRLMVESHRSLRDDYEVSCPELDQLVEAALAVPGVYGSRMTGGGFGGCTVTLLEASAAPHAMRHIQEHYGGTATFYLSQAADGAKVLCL

Row | SMILES | activity change, negative = inhibition [%]
1 | NC(=O)c1cc(N2CC2)c([N+](=O)[O-])cc1[N+](=O)[O-] | 1.89
2 | Cc1o[nH]c(=O)c1CC(N)C(=O)O (stereo not given) | 4.39
3 | Oc1ccc2c3c1O[C@H]1c4[nH]c5ccccc5c4C[C@@]4(O)C(C2)N(CC2CC2)CCC314 (stereo not given in full) | -0.76
4 | CC(C)(C)c1o[nH]c(=O)c1CC(N)C(=O)O (stereo not given) | 3.25
5 | Nc1ccc(CCN2CCN(c3cccc(C(F)(F)F)c3)CC2)cc1 | 2.91
6 | NCCc1ccc(S(=O)(=O)F)cc1 | 1.35
7 | C/C(O)=C(\C#N)C(=O)Nc1cc(Br)ccc1Br | 0.637
8 | CCn1cnc2c(Nc3cccc(Cl)c3)nc(N[C@@H]3CCCC[C@@H]3N)nc21 | 3.42
9 | NC(C(=O)O)c1cc(=O)[nH]o1 (stereo not given) | -0.0148
10 | Cc1c2ccncc2c(C)c2c1[nH]c1ccccc12 | 2.28
11 | C[N+]1(C)CCC(OC(=O)C(c2ccccc2)c2ccccc2)CC1 | -0.0426
12 | C[N+]1(C)CCN(c2ccccc2)CC1 | -3.46
13 | CNc1ccc2oc(C[C@H]3O[C@@]4(CC[C@H]3C)O[C@H]([C@H](C)C(=O)c3ccc[nH]3)[C@H](C)C[C@H]4C)nc2c1C(=O)O | -1.18
14 | COc1ccc2c(c1OC)C(=O)OC2C1c2cc3c(cc2CCN1C)OCO3 (stereo not given) | -0.764
15 | CC(=O)c1c(O)c(C)c(O)c(Cc2c(O)c3c(c(C(=O)/C=C/c4ccccc4)c2O)OC(C)(C)C=C3)c1O | -13
16 | C[N+]1(C)C2CCC1CC(OC(=O)c1c[nH]c3ccccc13)C2 (stereo not given) | -3.05
17 | COc1ccc2[nH]c3c(c2c1)CCNC3 | -2.89
18 | NNC(=O)c1ccc(O)cc1 | -1.77
19 | COC(=O)N1CCN(C(=O)Cc2ccc(Cl)c(Cl)c2)C(CN2CCCC2)C1 (stereo not given) | 4.33
20 | Oc1ccc2c3c1O[C@H]1c4oc5ccccc5c4C[C@@]4(O)C(C2)N(CC2CC2)CCC314 (stereo not given in full) | -3.29

Row | SMILES | activity change, negative = inhibition [%]
21 | NC(N)=Nc1ccc2[nH]c3c(c2c1)C[C@@]1(O)[C@H]2Cc4ccc(O)c5c4[C@@]1(CCN2CC1CC1)[C@H]3O5 | 1.99
22 | Ic1ccccc1CNC1C2CCN(CC2)C1C(c1ccccc1)c1ccccc1 (stereo not given) | -14.9
23 | N[C@@]1(C(=O)O)CC[C@@H](C(=O)O)C1 | -0.162
24 | CC12NC(Cc3ccccc31)c1ccccc12 (stereo not given) | 2.58
25 | O=[N+]([O-])c1ccc2nc(N3CCNCC3)ccc2c1 | 3.22
26 | CCN(CCCl)Cc1ccccc1Br | 1.32
27 | CC(N)Cc1c[nH]c2ccc(OCc3cccs3)cc12 (stereo not given) | 2.99
28 | CC1OC1P(=O)(O)O (stereo not given) | 5.25
29 | C=CCN1C[C@@H](C)N([C@H](c2ccc(C(=O)N(CC)CC)cc2)c2cccc(OC)c2)C[C@@H]1C | -4.08
30 | N#CC(C#N)=Cc1cc(O)c(O)c(O)c1 | 5.27
31 | C[C@@H]1O[C@H](C[N+](C)(C)C)CS1 | 0.766
32 | CNC(=O)OCC[N+](C)(C)C | -3.52
33 | C=CCN1CC[C@]23c4c5ccc(O)c4O[C@H]2/C(=N/NC(=O)c2ccccc2)CC[C@@]3(O)[C@H]1C5 | -2.34
34 | C=CCN1CC[C@]23c4c5ccc(O)c4O[C@@H]2/C(=N/N=C2\CC[C@@]4(O)C6Cc7ccc(O)c8c7[C@@]4(CCN6CC=C)[C@@H]2O8)CC[C@@]3(O)C1C5 | 2.68
35 | CCCN1CCCC2Cc3[nH]ncc3CC21 (stereo not given) | -13
36 | COc1cc(CC(C)N)c(OC)cc1I (stereo not given) | -0.527
37 | C[N+](C)(C)CC#CCOC(=O)Nc1cccc(Cl)c1 | -1.46
38 | Cc1[nH]c2ccc(O)cc2c1CCN | 3.77
39 | NCCCP(=O)(O)O | -14.1
40 | N[C@@H](CCl)C(=O)O | -4.77
